Test results taken from PubChem BioAssay (Tox21).
Calls of active or inactive are those of the source. Entries that show only a call come without a potency. Calls come from the whole dose curve; as a rule, active = well fitted activation curve with a large enough effect in the repeat runs; inconclusive = weak or mixed curves; inactive = flat fitted curve, though single readings scatter.

Assay: A CellTox Green Cytotoxicity Assay to monitor cytotoxicity in HEK293 cells - 0 hour (AID 1224869); note: nearly all actives have a fitted effect of over 50% in size
Details: CellTox Green fluorescence; series mostly up to 76.8 µM
Description: National Center for Advancing Translational Sciences [NCATS]
NIH Chemical Genomics Center [NCGC]
U.S. Environmental Protection Agency [EPA]
National Institutes of Environmental Health Sciences [NIEHS]
National Toxicology Program [NTP]
Cell-based models are critical for drug discovery. Determining the natural cytotoxic effects resulting from test compounds is an essential research activity. A CellTox Green Cytotoxicity Assay to monitor cytotoxicity in real time of continues cell culture during 40 hours of the compound treatment was used to screen Tox21 10K library compounds in Hek293 cells. CellTox Green Cytotoxicity Assay is a nonlytic, homogeneous, biofluorescent method to measure cytotoxicity in cell culture after experimental manipulation. The assay system uses a proprietary asymmetric cyanine dye that is excluded from viable cells but preferentially stains the dead cell's DNA. […] Viable cells produce no appreciable increases in fluorescence. Therefore, the fluorescence signal produced by the binding interaction with dead cell DNA is proportional to cytotoxicity.
The mixture of Hek293 cell suspension and reagents were dispensed at 600cells/6 ul/well in 1536-well tissue culture treated black solid bottom plates using a Multidrop dispenser. After the assay plates were incubated at a 37 C/5% CO2 incubator for 5 hours, 23 nL of compounds dissolved in DMSO, positive and negative controls was transferred to the assay plate by a pintool work station. The plates were incubated at 37 C for 40 hours. The fluorescence intensity were measured at 0h, 8h, 16h, 24h, 32h and 40h time points using ViewLux plate reader during compound treatment.
Potency is the fitted concentration of half-maximal effect.

Q: With `CN1C[C@H](C(=O)N[C@]2(C)O[C@@]3(O)[C@@H]4CCCN4C(=O)[C@H](Cc4ccccc4)N3C2=O)C[C@@H]2c3cccc4[nH]cc(c34)C[C@H]21` as the molecule, how does the Potency read?
A: The Potency was “inactive”.

Q: With `CCOC(=O)c1ccc(I)cc1` as the molecule, how does the Potency read?
A: The Potency was “inactive”.

Q: Which Potency does the source give for `CCC1(CO)COCOC1` here?
A: Its Potency is “inactive”.

Q: With `C/C=C/C=C/C=O` as the molecule, how does the Potency read?
A: The Potency was “inactive”.

Q: With `Brc1cc2ccccc2c2ccccc12` as the molecule, how does the Potency read?
A: The Potency was “inactive”.

Q: Which Potency does the source give for `CC1=C(CC=O)C(C)(C)CCC1` here?
A: Its Potency is “inactive”.

Q: For `Oc1cccc(O)c1O`, which Potency is on record?
A: Its Potency is “inactive”.

Q: With `C=C1c2cccc(O)c2C(O)=C2C(=O)[C@]3(O)C(O)=C(C(N)=O)C(=O)[C@@H](N(C)C)[C@@H]3[C@@H](O)[C@H]12` as the molecule, how does the Potency read?
A: Its Potency is “inactive”.

Q: For `Oc1ccc(Cl)c2cccnc12`, which Potency is on record?
A: Its Potency is “inactive”.

Q: Which Potency does the source give for `CCCCCCCCCCC(=O)O` here?
A: Its Potency is “inactive”.

Q: Which Potency does the source give for `CC(C)COCC(CN(Cc1ccccc1)c1ccccc1)N1CCCC1` (stereo not given) here?
A: The Potency was “inactive”.

Q: With `CC(C)c1nc(CN(C)C(=O)N[C@H](C(=O)N[C@@H](Cc2ccccc2)C[C@H](O)[C@H](Cc2ccccc2)NC(=O)OCc2cncs2)C(C)C)cs1` as the molecule, how does the Potency read?
A: The Potency was “inactive”.

Q: For `OCCOCC#CCOCCO`, which Potency is on record?
A: Its Potency is “inactive”.

Q: Which Potency does the source give for `CC(=O)OCC(=O)NCCCOc1cccc(CN2CCCCC2)c1` here?
A: The Potency was “inactive”.

Q: With `CO[C@]1(NC(=O)CSC(F)F)C(=O)N2C(C(=O)O)=C(CSc3nnnn3CCO)CO[C@H]21` as the molecule, how does the Potency read?
A: The Potency was “inactive”.

Q: For `Cc1ccco1`, which Potency is on record?
A: Its Potency is “inactive”.

Q: For `CC(CN(C)C)C(C)(O)Cc1ccc(Cl)cc1` (stereo not given), which Potency is on record?
A: The Potency was “inactive”.

Q: For `O=C(/C=C/c1ccccc1)OCCc1ccccc1`, which Potency is on record?
A: The Potency was “inactive”.

Q: With `CC1=C(Br)C(=O)C(Br)=C/C1=C(/c1ccccc1S(=O)(=O)O)c1cc(Br)c(O)c(Br)c1C` as the molecule, how does the Potency read?
A: Its Potency is “inactive”.

Q: Which Potency does the source give for `O=C1NC(=O)c2cc([N+](=O)[O-])ccc21` here?
A: Its Potency is “inactive”.

Q: With `Cc1[nH]cnc1CN1CCc2c(c3ccccc3n2C)C1=O` as the molecule, how does the Potency read?
A: Its Potency is “inactive”.

Q: Which Potency does the source give for `CCCCOc1ccc(OCCCN2CCOCC2)cc1` here?
A: The Potency was “inactive”.

Q: For `C[C@@H](O[C@H]1OCCN(Cc2n[nH]c(=O)[nH]2)[C@H]1c1ccc(F)cc1)c1cc(C(F)(F)F)cc(C(F)(F)F)c1`, which Potency is on record?
A: Its Potency is “inactive”.

Q: For `CC(=O)N/N=C/c1ccc([N+](=O)[O-])o1`, which Potency is on record?
A: The Potency was “inactive”.

Q: Which Potency does the source give for `CC(C)(c1ccccc1)c1ccccc1` here?
A: The Potency was “inactive”.

Q: Which Potency does the source give for `Clc1ccc(Nc2nnc(Cc3ccncc3)c3ccccc23)cc1` here?
A: The Potency was “inactive”.

Q: With `CCOC(C)=O` as the molecule, how does the Potency read?
A: Its Potency is “inactive”.

Q: Which Potency does the source give for `CCCCCC[C@@H](O)C/C=C\CCCCCCCC(=O)OCC(O)CO` (stereo not given in full) here?
A: Its Potency is “inactive”.

Q: Which Potency does the source give for `O=C1C(=O)c2ccccc2C(O)=C1C1CCC(c2ccc(Cl)cc2)CC1` (stereo not given) here?
A: The Potency was “inactive”.

Q: Which Potency does the source give for `Cc1c(C)c2c(c(C)c1OC(=O)CCC(=O)OCCO)CC[C@@](C)(CCC[C@H](C)CCC[C@H](C)CCCC(C)C)O2` here?
A: Its Potency is “inactive”.

Q: Which Potency does the source give for `O=C(O)CCC(=O)C(=O)O` here?
A: The Potency was “inactive”.

Q: Which Potency does the source give for `CC=C(Cl)Cl` here?
A: The Potency was “inactive”.

Q: Which Potency does the source give for `C[C@H]1c2cccc(O)c2C(O)=C2C(=O)[C@]3(O)C(O)=C(C(N)=O)C(=O)[C@@H](N(C)C)[C@@H]3[C@@H](O)[C@@H]21` here?
A: The Potency was “inactive”.

Q: For `COC(=O)C1=C(C)NC(C)=C(C(=O)O[C@@H]2CCCN(Cc3ccccc3)C2)[C@@H]1c1cccc([N+](=O)[O-])c1`, which Potency is on record?
A: Its Potency is “inactive”.

Q: For `CCn1cc(C(=O)O)c(=O)c2cc(F)c(N3CCNCC3)cc21`, which Potency is on record?
A: The Potency was “inactive”.

Q: With `COc1cc(C(=O)NCCCCCC(=O)O)cc(OC)c1OC` as the molecule, how does the Potency read?
A: The Potency was “inactive”.

Q: With `Cc1cc(=O)c2c(O)c3c(O)cc(=O)c4c3c3c(cc(O)c1c23)C(C)(C)C=4O` as the molecule, how does the Potency read?
A: The Potency was 3.69 µM (active).

Q: Which Potency does the source give for `CCOC(=O)C1=C(C)NC(C)=C(C(=O)OC)C1c1cccc(Cl)c1Cl` (stereo not given) here?
A: The Potency was “inactive”.

Q: Which Potency does the source give for `C=COCC(C)C` here?
A: The Potency was “inactive”.

Q: For `O=C1Cc2cc(Cl)ccc2N1`, which Potency is on record?
A: Its Potency is “inactive”.
